PubChem BioAssay
“And” between values parts separate entries of the source, which are not always exact repeats. Identical values can stand only once. Some compounds were tested as several samples or in several runs, with calls that do not always agree. The source made the active and inactive calls.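 The calls were made as follows, unless noted: active = mean z-score across replicates of 1.96 or higher in either the MELAS or the Rieske mutant cell line; inactive = the rest.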 Where a SMILES comes first, the peptide text is derived from it. The star is where a group is joined. Cbz = O=C(OCc1ccccc1)*

What was measured:
[1] = sensitizers of A549 cells to miR-34 induction, primary screen, imaging, A549 dox-inducible miR-34, nuclei and caspase counts (AID 1347080;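 active = compounds whose cell count with miR-34 switched on is under 0.7 times the count with it off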); details: A549 miR-34 inducible, Hoechst nuclei count, 48 h
[2] = survival rescue of mitochondrial mutant cells in low glucose, primary screen, MELAS cybrids, Rieske KO mouse fibroblasts, CellTiter-Glo (AID 1508586);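 also: z relative to plate mean and SD of compound and empty wells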
[3] = stronger effect = lower value, cell number ratio, induced over uninduced
[4] = measured here: relative caspase fold change +Dox/-Dox
[5] = measured here: total cells with miR-34 induction, stronger effect = lower value
[6] = measured here: total cells without miR-34 induction
[7] = MELAS cybrid survival, CellTiter-Glo 48 h, stronger effect = higher value
[8] = Rieske KO mouse fibroblast survival, CellTiter-Glo 72 h
Also: test concentration not given here.

Row | SMILES | fold change [1, 3] | fold change [1, 4] | cell count [1, 5] | cell count [1, 6] | z-score [2, 7] | z-score [2, 8]
1 | FC(F)(F)c1ccc(C=Cc2nc(COc3ccc(CCCCn4ccnn4)cc3)co2)cc1 | 0.766 (inactive) | 1.23 | 4190 | 5470 | -0.189 (inactive) | -0.508
2 | CCCCC(=O)OC1CC[C@H]2[C@@H]3CCc4cc(O)ccc4[C@@H]3CC[C@]12C (stereo not given in full) | 0.855 (inactive) | 0.887 | 7760 | 9080 | -0.195 (inactive) | -0.141
3 | CC(C)(O)CCC(O)[C@](C)(O)C1CC[C@@]2(O)C3=CC(=O)[C@@H]4CC(O)C(O)C[C@]4(C)[C@@H]3CC[C@]12C (stereo not given in full) | 0.992 (inactive) | 0.932 | 10200 | 10300 | -0.354 (inactive) | 0.685
4 | O=C1c2c(O)cc(O)cc2OC(c2cc(O)c(O)c(O)c2)C1O (stereo not given) | 0.92 (inactive) | 0.77 | 9760 | 10600 | -0.325 (inactive) | 0.635
5 | CC(=O)C1CC[C@H]2[C@@H]3CCC4=CC(=O)CC[C@]4(C)[C@@H]3CC[C@]12C (stereo not given in full) | 0.844 (inactive) | 1.47 | 7050 | 8360 | -0.493 (inactive) | -0.487
6 | COc1cc(-c2ncn(C=CC(=O)OC(C)C)n2)cc(C(F)(F)F)c1 | 0.884 (inactive) | 0.634 | 2040 | 2310 | -0.00249 (inactive) | -7.09
7 | Cc1cc(OCCCS(C)(=O)=O)cc(C)c1-c1cccc(COc2ccc3c(c2)OCC3CC(=O)O)c1 (stereo not given) | 0.928 (inactive) | 0.766 | 7480 | 8070 | -0.428 (inactive) | 0.0224
8 | Cn1ncnc1C1c2n[nH]c(=O)c3cc(F)cc(c23)NC1c1ccc(F)cc1 (stereo not given) | 0.895 (inactive) | 1.04 | 2740 | 3060 | -0.229 (inactive) | -0.124
9 | Brc1ccc(C2CN3CCSC3=N2)cc1 (stereo not given) | 0.957 (inactive) | 0.301 | 9050 | 9460 | -0.426 (inactive) | -0.0963
10 | CC1CCO[C@H]2Cn3cc(C(=O)NCc4ccc(F)cc4F)c(=O)c(O)c3C(=O)N12 (stereo not given in full) | 1 (inactive) | 0.731 | 8400 | 8370 | -0.34 (inactive) | 0.66
11 | CCN1CCN(Cc2ccc(-c3cc4c(NC(C)c5ccccc5)ncnc4[nH]3)cc2)CC1 (stereo not given) | 1.04 (inactive) | 0.932 | 3430 | 3280 | -0.0772 (inactive) | 0.518
12 | CCOc1cc(C(CS(C)(=O)=O)N2C(=O)c3cccc(NC(C)=O)c3C2=O)ccc1OC (stereo not given) | 0.919 (inactive) | 0.498 | 8660 | 9420 | -0.371 (inactive) | -0.546
13 | CCC(C)C(NC(=O)C(CCC(=O)O)NC(=O)C(CC(C)C)NC(=O)C1CN=C(C(N)C(C)C)S1)C(=O)NC1CCCCNC(=O)C(CC(N)=O)NC(=O)C(CC(=O)O)NC(=O)C(Cc2cnc[nH]2)NC(=O)C(Cc2ccccc2)NC(=O)C(C(C)CC)NC(=O)C(CCCN)NC1=O (stereo not given) | 1.05 (inactive) | 0.927 | 7610 | 7240 | -0.25 (inactive) | -0.261
14 | COc1cc2ncnc(Sc3nnc(C)s3)c2cc1OC | 0.954 (inactive) | 0.244 | 5380 | 5640 | 2.8 (active) | 1.21
15 | CCNC(=O)Nc1ccc(-c2nc3c(c(N4CCOCC4C)n2)CCN(C2COC2)C3)cc1 (stereo not given) | 0.905 (inactive) | 0.555 | 2790 | 3080 | 2.89 (active) | -0.834
16 | C#CCC(Cc1cnc2nc(N)nc(N)c2n1)c1ccc(C(=O)NC(CCC(=O)O)C(=O)O)cc1 (stereo not given) | 1.12 (inactive) | 0.784 | 2390 | 2130 | -0.188 (inactive) | 0.624
17 | CCOC(=O)C(CCc1ccccc1)NC(C)C(=O)N1C(=O)N(C)CC1C(=O)O (stereo not given) | 0.891 (inactive) | 1.39 | 7920 | 8880 | 0.163 (inactive) | -0.0366
18 | O=C(NNc1nc2cc(F)ccc2n2cccc12)c1cnccn1 | 0.939 (inactive) | 0.345 | 2180 | 2330 | 1.52 (inactive) | -2.55
19 | CC(=O)OCC(=O)[C@]1(O)CC[C@H]2[C@@H]3CCC4=CC(=O)CC[C@]4(C)[C@@H]3C(=O)C[C@@]21C | 0.938 (inactive) | 0.685 | 9630 | 10300 | -0.429 (inactive) | -0.073
20 | O=C(Nc1ccc(S(=O)(=O)Nc2ccccc2Cl)c(Cl)c1)c1ccccn1 | 0.91 (inactive) | 0.513 | 8160 | 8970 | -0.368 (inactive) | -0.0416
21 | CCCC(=O)Nc1cccc(NC(=O)c2ccccc2Br)c1 | 0.957 (inactive) | 0.928 | 7570 | 7910 | -0.112 (inactive) | -0.0371
22 | O=C(c1ccc(C=Cc2n[nH]c3ccccc23)cc1)N1CCNCC1 | 0.879 (inactive) | 0.981 | 2420 | 2750 | 0.658 (inactive) | -1.76
23 | Cc1nc(Nc2n[nH]c3c2CN(C(=O)NC(CN(C)C)c2ccccc2)C3(C)C)c2sccc2n1 (stereo not given) | 1.06 (inactive) | 0.274 | 1510 | 1420 | 0.106 (inactive) | -7.7

Row | SMILES | fold change [1, 3] | fold change [1, 4] | cell count [1, 5] | cell count [1, 6] | z-score [2, 7] | z-score [2, 8]
24 | CC(C)CC(C=O)NC(=O)C(CC(C)C)NC(=O)C(CC(C)C)NC(=O)OCc1ccccc1 (stereo not drawn) (Cbz-Leu-Leu-Leu-aldehyde; configuration not given here) | 0.872 (inactive) | 0.735 | 2300 | 2640 | -0.114 (inactive) | -3.43
25 | COC1=C2CC(C)CC(OC)C(O)C(C)C=C(C)C(OC(N)=O)C(OC)C=CC=C(C)C(=O)NC(=CC1=O)C2=O (stereo not given) | 0.91 (inactive) | 1.01 | 3230 | 3550 | 2.85 (active) | -2.42
26 | COC1=CC(=O)CC(C)[C@@]12Oc1c(Cl)c(OC)cc(OC)c1C2=O (stereo not given in full) | 0.974 (inactive) | 0.639 | 8290 | 8510 | -0.169 (inactive) | -0.138
27 | CCCN1CC(CSC)C[C@@H]2c3cccc4[nH]cc(c34)C[C@H]21 (stereo not given in full) | 0.938 (inactive) | 0.485 | 7000 | 7460 | -0.0829 (inactive) | -0.225
28 | Cc1[nH]nc2ccc(-c3cncc(OCC(N)Cc4ccccc4)c3)cc12 (stereo not given) | 1.1 (inactive) | 0.572 | 1470 | 1330 | 1.05 (inactive) | -3.52
29 | CC1COC(Nc2ccc3ncnc(Nc4ccc(OCc5nccs5)c(Cl)c4)c3c2)=N1 (stereo not given) | 0.841 (inactive) | 0.704 | 6940 | 8260 | 0.156 (inactive) | -0.466
30 | Cc1cc(C)nc(NS(=O)(=O)c2ccc(NC(=S)NC(=O)COc3ccc(Br)cc3Cl)cc2)n1 | 0.955 (inactive) | 1.42 | 7550 | 7900 | -0.302 (inactive) | -3.08
31 | CN(C)C(=O)Nc1cccc(-c2ccc(N(C)C)cc2)c1 | 0.935 (inactive) | 0.582 | 7650 | 8180 | -0.267 (inactive) | -1.04
32 | OCC(CO)NC1C[C@@](O)(CO)C(O)C(O)C1O (stereo not given in full) | 0.838 (inactive) | 1.1 | 8490 | 10100 | -0.052 (inactive) | -0.122
33 | CN1CC[C@H](c2c(O)cc(O)c3c(=O)cc(-c4ccccc4Cl)oc23)C(O)C1 (stereo not given in full) | 0.938 (inactive) | 1.82 | 1600 | 1700 | 3.42 (active) | -0.841
34 | CCOC(=O)c1ccc(N2NC(=O)C(=Cc3ccc([N+](=O)[O-])o3)C2=O)cc1 | 0.912 (inactive) | 0.455 | 7420 | 8150 | -0.255 (inactive) | -2.84
35 | COc1cccc2c1C(=O)c1c(O)c3c(c(O)c1C2=O)C[C@@](O)(C(=O)CO)CC3O[C@H]1CC(N)C(O)C(C)O1 (stereo not given in full) | 0.879 (inactive) and 1.08 (inactive) | 1.03 and 0.95 | 1470 and 1780 | 1680 and 1650 | 5.38 (active) and -0.136 (inactive) | 4.45 and -2.31
36 | CC(=O)C1=C(O)C=C2Oc3c(C(C)=O)c(O)c(C)c(O)c3[C@]2(C)C1=O | 0.866 (inactive) | 1.11 | 5890 | 6800 | -0.25 (inactive) | 0.769
37 | CCOC(=O)C(CCc1ccccc1)NC(C)C(=O)N1Cc2cc(OC)c(OC)cc2CC1C(=O)O (stereo not given) | 0.97 (inactive) | 0.414 | 7830 | 8070 | -0.293 (inactive) | -0.111
38 | NC(Cc1cc(I)c(Oc2cc(I)c(O)c(I)c2)c(I)c1)C(=O)O (stereo not given) | 0.891 (inactive) | 1.04 | 8130 | 9130 | -0.238 (inactive) | -1.06
39 | O=C(O)c1cc(I)ccc1NC(=O)C(Cc1ccccc1)NCc1ccccc1 (stereo not given) | 0.835 (inactive) | 0.632 | 8450 | 10100 | -0.035 (inactive) | 1.09
40 | CC(NC(=O)C(C#N)=Cc1cccc(Br)n1)c1ccccc1 (stereo not given) | 1.21 (inactive) | 0.817 | 1620 | 1340 | 0.502 (inactive) | 0.371
41 | CC(=O)O[C@@]1(C(C)=O)CC[C@H]2[C@@H]3CCC4=CC(=O)CCC4=C3C(c3ccc(N(C)C)cc3)C[C@@]21C (stereo not given in full) | 1.04 (inactive) | 0.797 | 6660 | 6380 | -0.373 (inactive) | -0.0703
42 | CC(C)CN(CC(O)C(Cc1ccccc1)NC(=O)OC1CCOC1)S(=O)(=O)c1ccc(N)cc1 (stereo not given) | 0.88 (inactive) | 0.898 | 7780 | 8840 | -0.312 (inactive) | 0.463
43 | COC1C=CO[C@]2(C)Oc3c(C)c(O)c4c(O)c(c5c(nc6cc(C)ccn65)c4c3C2=O)NC(=O)C(C)=CC=CC(C)C(O)C(C)C(O)C(C)C(OC(C)=O)C1C (stereo not given in full) | 0.885 (inactive) | 1.2 | 7180 | 8110 | -0.112 (inactive) | 0.022
44 | CC(=O)[C@H]1CC[C@H]2[C@@H]3C=CC4=CC(=O)CC[C@@]4(C)[C@H]3CC[C@]12C | 0.894 (inactive) | 0.952 | 7680 | 8580 | -0.0223 (inactive) | -0.212
45 | CCc1cccc2c3c([nH]c12)[C@](CC)(CC(=O)O)OCC3 | 0.926 (inactive) | 0.786 | 7980 | 8620 | -0.475 (inactive) | -0.00521
